Experimental data published in PubChem BioAssay AID504329 (Southern Research Specialized Biocontainment Screening …, 2011).
About 1,000 (0.29%) of roughly 340,000 compounds were called active. A selection follows. Measured potencies and affinities stand elsewhere. Unmarked numbers belong to inactive results. Rule as the data show it: inconclusive = inhibition above about 27% without an active follow-up result; inactive = below that.

Experiment: NS1A inhibition, H1N1 influenza, cell based functional assay (AID 504329)
Conditions: percent inhibition, at 12.5 µM, stronger effect = higher value

Row | SMILES | inhibition [%]
1 | CCCc1cc(N2CCCC(C(=O)NCC)C2)n2ncnc2n1 (stereo unspecified) | -10
2 | NC(=O)C1(N2CCCCC2)CCN(c2ccc3nnc(-c4ccccc4)n3n2)CC1 | -13.3
3 | COC(=O)c1cc(C(=O)c2c(C)cc3ccccn23)cc([N+](=O)[O-])c1 | 16.9
4 | Cc1cc2ccccn2c1C(=O)c1cccc([N+](=O)[O-])c1 | 4.98
5 | O=C(NCCC1=CCCCC1)C(=O)NCCc1ccc(Cl)cc1 | 1.14
6 | C=CC[C@@H](CC(=O)N[C@@H](CO)Cc1ccccc1)C(=O)N[C@H](C)COC(=O)[C@@H](CC=C)Cc1ccc(F)cc1 | -3.08
7 | CCOC(=O)/C(=N\Nc1ncnc2ccccc12)c1ccc(C)cc1 | 12.6
8 | COc1ccc(/C(=N/Nc2ncnc3ccccc23)C(=O)O)cc1 | 5.64
9 | O=C(NCc1ccccn1)Nc1cc(Cl)ccc1Cl | -13.2
10 | COc1ccc(CNC(=O)Cn2cc(C(F)(F)F)ccc2=O)cc1 | -8.07
11 | COc1ccc(/C=C2/C(=O)N(Cc3ccccc3)N=C2C)cc1 | -0.08
12 | CC1=NN(CCC#N)C(=O)/C1=C/c1ccc(N(C)C)cc1 | 18.1
13 | CN(C)c1ccc(C=C2C(=O)OC(C)(C)OC2=O)cc1 | 0.66
14 | CN(C)c1ccc(/C=C2\C(=O)NC(=O)N(Cc3ccc(F)cc3)C2=O)cc1 | -0.15
15 | COc1ccc(CCC(=O)OCC(=O)Nc2ccccc2OC(F)F)cc1OC | -3.13
16 | CCOC(=O)C(NC(C)=O)(Nc1ccc(S(=O)(=O)Nc2nccs2)cc1)C(F)(F)F (stereo unspecified) | -7.42
17 | Cc1cccc(-n2c(O)c(C=Nc3cc(O)ccc3C)c3ccccc3c2=O)n1 | 3.61
18 | COc1cc(C2C(C(C)=O)=C(O)C(=O)N2CCN(C)C)ccc1O (stereo unspecified) | -16
19 | O=C(COC(=O)c1n[nH]c(=O)c2ccccc12)NC1CCCCC1 | -3.19
20 | COc1cc(NC(=O)CSCc2ccc(Cl)cc2)c(C(=O)O)cc1OC | -10.8
21 | O=C(Cc1n[nH]c(=O)c2ccccc12)Nc1cc(Cl)ccc1-n1cncn1 | -5.46
22 | COc1ccc(C(=O)N/N=C/c2ccc(OC)c(COc3ccccc3)c2)cc1 | -10.8

Row | SMILES | inhibition [%]
23 | COc1ccc(C(=O)N/N=C/c2ccc(OC)c(COc3ccc(F)cc3)c2)cc1 | -7.91
24 | CCC(CC)NC(=O)CO/N=C/c1ccc(Cl)cc1Cl | 2.24
25 | O=C(O)C1C2C=CC(C2)C1C(=O)NCCCN1CCOCC1 (stereo unspecified) | -16.9
26 | C[C@H](CO)N1C[C@H](C)[C@@H](CN(C)S(=O)(=O)c2cccs2)Oc2ccc(NC(=O)c3ccncc3)cc2C1=O | -5.12
27 | CCN(CC)Cc1cc(C(=O)O)c(-c2ccccc2)o1 | -10.3
28 | CC1CCCN(C2=C(NS(=O)(=O)c3ccc(Cl)cc3)C(=O)c3ccccc3C2=O)C1 (stereo unspecified) | 3.15
29 | NC(=O)C1CCN(C2=C(NS(=O)(=O)c3ccc(Cl)cc3)C(=O)c3ccccc3C2=O)CC1 | -27.5
30 | CCN1CCN(C2=C(NS(=O)(=O)c3ccc(Br)cc3)C(=O)c3ccccc3C2=O)CC1 | 5.79
31 | CC(=O)Nc1ccc(S(=O)(=O)NC2=C(N3CCN(C)CC3)C(=O)c3ccccc3C2=O)cc1 | 7.96
32 | CCOC(=O)C1CCCN(c2nc3ccccc3nc2NS(=O)(=O)c2ccc(C)cc2)C1 (stereo unspecified) | -25.9
33 | CCOC(=O)C1CCN(C2=C(NS(=O)(=O)c3ccc(Cl)cc3)C(=O)c3ccccc3C2=O)CC1 | -27.4
34 | CCOC(=O)C1CCN(C2=C(NS(=O)(=O)c3ccc(Br)cc3)C(=O)c3ccccc3C2=O)CC1 | 27.6
35 | NC(=O)C1CCN(C2=C(NS(=O)(=O)c3ccc(Br)cc3)C(=O)c3ccccc3C2=O)CC1 | 23.9
36 | CCCN(CC(=O)Nc1ccccc1C)C(=O)CCNC(=O)c1ccccc1Cl | 0.78
37 | O=C(c1ccccc1)N1CCCC(C(=O)N2CCc3ccccc3C2)C1 (stereo unspecified) | -4.42
38 | Cc1ccc(C)c(NCc2n[nH]c(=S)n2-c2ccccc2)c1 | -0.26
39 | O=C(OC(C(=O)NCC1CCCO1)c1ccccn1)c1cccs1 (stereo unspecified) | -1.32
40 | COc1ccc(NC(=O)COC(=O)CN2C(=O)C3CCCCC3C2=O)cc1OC (stereo unspecified) | -0.56
41 | CC(C)C[C@H](NC(=O)C1CCN(C(=O)[C@H](Cc2ccccc2)NC(=O)OC(C)(C)C)CC1)C(=O)O | -7.8
42 | COC(=O)CCC(=O)N(CCN(Cc1ccccc1)C(=O)CCC(=O)OC)Cc1ccccc1 | 8.88
43 | Cc1ccc(N=Nc2c(O)[nH]c(=O)[nH]c2=O)cc1S(=O)(=O)Nc1ccc(Br)cc1 | 9.19
44 | CCc1ccc(NC(=O)CN(c2ccc(OC)cc2)S(=O)(=O)c2c(C)[nH]c(=O)[nH]c2=O)cc1 | 2.97

Row | SMILES | inhibition [%]
45 | CN1CCN(c2ccc(S(=O)(=O)N3CCCCC3)cc2NC(=O)COc2ccc(F)cc2)CC1 | -7.14
46 | COc1ccc(C2C(C#N)=C(N)Oc3c2ccc2cccnc32)cc1OC (stereo unspecified) | -15.7
47 | COC(=O)C1=C(C)OC(N)=C(C#N)C1c1cc2cc(C)ccc2nc1Cl (stereo unspecified) | 11.8
48 | COc1cc(C2C(C#N)=C(N)Oc3c2ccc2ccccc32)ccc1OCC(=O)Nc1ccc(C)cc1 (stereo unspecified) | 1.8
49 | C[n+]1cccc(C2C(C#N)=C(N)Oc3c2ccc2ccccc32)c1 (stereo unspecified) | -17.7
50 | N#CC1=C(N)Oc2c(ccc3cccnc23)C1c1ccccc1 (stereo unspecified) | 25.4
51 | CCOC(=O)C1=C(C)OC(N)=C(C#N)C1c1cc2cc(C)ccc2nc1N1CCCCC1 (stereo unspecified) | -5.59
52 | CC(=O)C1=C(C)OC(N)=C(C#N)C1c1cc2cccc(C)c2nc1Cl (stereo unspecified) | -6.22
53 | CCc1ccc(C2C(C#N)=C(N)Oc3cc(N)ccc32)cc1 (stereo unspecified) | 0.13
54 | CC(C)(C)c1ccc(CN(Cc2ccccc2)C(c2ccccn2)c2nnnn2C(C)(C)C)cc1 (stereo unspecified) | 9.19
55 | C[C@H](CO)N1C[C@H](C)[C@@H](CN(C)Cc2ccc(-c3ccccc3)cc2)Oc2c(NC(=O)Cc3ccccc3)cccc2C1=O | 11.9
56 | CC(=O)Nc1ccc(Br)cc1C(=O)C(=O)O | 2.32
57 | C=CCc1c(C)[nH]c(=O)[nH]c1=O | -3.62
58 | Cc1noc(C)c1NC(=O)N(C)C[C@H]1Oc2ccc(NC(=O)NC(C)C)cc2C(=O)N([C@H](C)CO)C[C@@H]1C | -14.8
59 | CCCn1c(N)c(C(=O)CSc2nnc3n2CCCCC3)c(=O)n(C)c1=O | -16.1
60 | CC(C)CNS(=O)(=O)c1cc(C(=O)OC2CCOC2=O)c(Cl)cc1Cl (stereo unspecified) | -8.56
61 | COc1ccccc1CNc1ncccc1[N+](=O)[O-] | -1.95
62 | COc1ccccc1C(CNc1ncccc1[N+](=O)[O-])N(C)C (stereo unspecified) | -0.51
63 | CC(=O)c1ccc2c(c1)C1C(Cl)C(Sc3ccccc3[N+](=O)[O-])CC1C(C(=O)O)N2 (stereo unspecified) | 27.9
64 | CC(=O)c1ccc2c(c1)C1C(Cl)C(Sc3ccccc3[N+](=O)[O-])CC1C(c1ccccc1)N2 (stereo unspecified) | -9.68
65 | O=C(CN1CCN(C(=O)c2ccco2)CC1)Nc1ccccc1 | 0.71
66 | CN(C)c1nc2c(c(=O)[nH]c(=O)n2C)n1CCCc1ccccc1 | -3.17

Row | SMILES | inhibition [%]
67 | CCc1cccc(CC)c1NC(=O)CN(CC(=O)O)CC(=O)O | 5.31
68 | O=C(O)CP(=O)(O)O | -2.09
69 | Cn1c(=O)c2cc(S(=O)(=O)NC(C(=O)N3CCCCCC3)c3ccccc3)ccc2n(C)c1=O (stereo unspecified) | -3.38
70 | COc1ccccc1-c1cc(C(=O)NC(C)c2ccccc2)no1 (stereo unspecified) | 10.7
71 | CNc1cc(C(F)(F)F)nc(-c2ccccn2)n1 | -7.32
72 | Nc1nc(N)c(Cc2ccc(Cl)cc2Cl)c(N)n1 | -5.28
73 | Clc1ccc(COc2ccccn2)c(Cl)c1 | 18.9
74 | Cc1n[nH]c(C)c1Cc1c(F)cccc1Cl | -22.1
75 | O=C(Cc1c(F)cccc1Cl)Nc1ccccn1 | -10.5
76 | Cc1nc(N)c(Cc2ccccc2F)c(N)n1 | -3.84
77 | N#C/C(=C/c1ccc(-c2ccc(C(=O)O)c(Cl)c2)o1)C(=O)NCC1CCCO1 (stereo unspecified) | 9.84
78 | CN(CC(=O)Nc1ccncc1)S(=O)(=O)c1ccc(Cl)cc1 | 4.38
79 | CC(C)S(=O)(=O)c1cnc(N2CCOCC2)nc1N | -0.07
80 | Cc1cc(C(=O)CSc2nnc(N)s2)c(C)n1Cc1cccs1 | -7.01
81 | CCS(=O)(=O)N(CC(=O)Nc1cccc2ccccc12)c1ccc(OC)cc1 | -2
82 | CC(=O)Nc1ccc(NC(=O)C(NS(=O)(=O)c2cccc3nsnc23)C(C)C)cc1 (stereo unspecified) | 4.6
83 | c1cncc(-c2cn(C[C@H]3CC[C@H](Cn4cc(-c5cccnc5)nn4)O3)nn2)c1 | -19.1
84 | c1ccc(-c2cn(C[C@H]3CC[C@@H]([C@@H]4CC[C@H](Cn5cc(-c6ccccc6)nn5)O4)O3)nn2)cc1 | 1.07
85 | c1cncc(-c2cn(C[C@H]3CC[C@@H]([C@@H]4CC[C@H](Cn5cc(-c6cccnc6)nn5)O4)O3)nn2)c1 | -3.65
86 | Cc1ccc(-c2cn(C[C@H]3CC[C@@H]([C@@H]4CC[C@H](Cn5cc(-c6ccc(C)cc6)nn5)O4)O3)nn2)cc1 | 1.46
